Calls of active or inactive are those of the source. Unless noted, no rule for the calls is given here.
What was measured:
[1] = resazurin metabolic signal in HepG2 cells – cell-based, resazurin fluorescence, 24 h, PK04 Diversity Set, profiling panel (AID 1172); conditions: HepG2 viability, higher = more signal
[2] = budding yeast growth changes without added modifier – OD600, strain BY4716, 24 h, basal condition, primary screen (AID 1173); conditions: S. cerevisiae BY4716 growth, OD600, 24 h; higher = more signal, called active from +8 up or from −8 down
[3] = viability profiling in MM1S myeloma cells – cell-based, resazurin fluorescence, basal, 24 h, PK04 Diversity Set, profiling panel (AID 1174); conditions: higher = more signal, called active from +8 up or from −8 down;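 also: MM1S multiple myeloma cell line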
[4] = target: Dihydroorotate dehydrogenase (quinone), mitochondrial (Plasmodium falciparum (isolate 3D7)) (UniProt Q08210); experiment: inhibition of P. falciparum DHODH – biochemical, C-terminal His tag, absorbance 600 nm, primary screen (AID 1175); conditions: PfDHODH enzyme, DCIP absorbance 600 nm; higher = more signal, called active from +8 up or from −8 down;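 also: recombinant parasite enzyme with a five histidine tag at its C terminus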
[5] = inhibition of PAO1 biofilm formation – strain PAO1, LB-PBS medium, absorbance 600 nm, primary screen (AID 1176); conditions: P. aeruginosa PAO1 growth/biofilm, A600, 12 h; higher = more signal
[6] = growth modulation of vineyard yeast isolate – strain RM11-1a, OD600, basal, 24 h, primary screen (AID 1177);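 also: cultures grown under basal conditions with no added stressor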; conditions: S. cerevisiae RM11-1a growth, OD600, 24 h; higher = more signal, called active from +8 up or from −8 down
[7] = growth of efflux-deficient E. coli DRC39 – strain DRC39, OD650, 24 h, E. coli filamentation inducers, primary screen (AID 1178);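 also: growth measured as culture turbidity by optical density at 650 nm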; conditions: E. coli DRC39 acrAB, higher = more signal, called active from +8 up or from −8 down
[8] = growth of efflux-deficient E. coli DRC39 – strain DRC39, OD650, 48 h, E. coli filamentation inducers, primary screen (AID 1179);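 also: screen aims at cell division blockers that make cells filament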; conditions: E. coli DRC39 delta-acrAB growth, higher = more signal, called active from +8 up or from −8 down
[9] = viability profiling in RPMI8226 myeloma cells – cell-based, resazurin fluorescence, basal, 24 h, PK04 Diversity Set, profiling panel (AID 1180); conditions: higher = more signal;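 also: RPMI8826 multiple myeloma cell line at 5000 cells per well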
[10] = target: E3 ubiquitin-protein ligase XIAP (Homo sapiens) (UniProt P98170); experiment: small molecules binding XIAP protein – biophysical, small-molecule microarray, fluorescence 635 nm, primary screen (AID 1181); conditions: higher = more signal;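 also: score merges 667 nm emission and signal to noise over triplicate slides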
[11] = tested on: XIP peptide (Xip251-270) binding; experiment: XIP fragment 251-270 binding compounds – biochemical, small-molecule microarray, fluorescence 635/667 nm, 0.1 µg/mL protein, primary screen (AID 1182); conditions: fluorescent protein binding, 635 nm, higher = more signal, called active from +8 up or from −8 down
XIP peptide (Xip251-270) = experiment: compounds binding XIP fragment 251-270 – biochemical, small-molecule microarray, fluorescence 635/667 nm, 0.5 µg/mL protein, primary screen (AID 1183); conditions: fluorescence 635 nm, higher = more signal
[12] = blood-stage malaria parasite viability loss – strain 3D7, DAPI fluorescence, 100 nL, primary screen (AID 1184);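 also: parasites grown inside human red blood cells in medium with human serum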; conditions: P. falciparum 3D7 growth, 3 d, higher = more signal
[13] = target: Homeobox protein Hox-A13 (Mus musculus) (UniProt Q62424); experiment: disruptors of Hoxa13 oligonucleotide interaction – biochemical, fluorescence polarization, labeled oligonucleotide, primary screen (AID 1185); conditions: Hoxa13:DNA binding, 15 min, higher = more signal, called active from +8 up or from −8 down
[14] = blockers of DNA damage checkpoint Chk1 activation – imaging, HeLa, hydroxyurea, phospho-Chk1 antibody, percent positive cells, primary screen (AID 1186); conditions: hydroxyurea-induced phospho-Chk1 immunofluorescence imaging, higher = more signal
[15] = blockers of DNA damage checkpoint Chk1 activation – imaging, HeLa, hydroxyurea, phospho-Chk1 nuclear intensity, primary screen (AID 1187); conditions: hydroxyurea-induced phospho-Chk1 immunofluorescence imaging, higher = more signal

Chain of Dihydroorotate dehydrogenase (quinone), mitochondrial (Plasmodium falciparum (isolate 3D7)) (Q08210 whole entry, looked up): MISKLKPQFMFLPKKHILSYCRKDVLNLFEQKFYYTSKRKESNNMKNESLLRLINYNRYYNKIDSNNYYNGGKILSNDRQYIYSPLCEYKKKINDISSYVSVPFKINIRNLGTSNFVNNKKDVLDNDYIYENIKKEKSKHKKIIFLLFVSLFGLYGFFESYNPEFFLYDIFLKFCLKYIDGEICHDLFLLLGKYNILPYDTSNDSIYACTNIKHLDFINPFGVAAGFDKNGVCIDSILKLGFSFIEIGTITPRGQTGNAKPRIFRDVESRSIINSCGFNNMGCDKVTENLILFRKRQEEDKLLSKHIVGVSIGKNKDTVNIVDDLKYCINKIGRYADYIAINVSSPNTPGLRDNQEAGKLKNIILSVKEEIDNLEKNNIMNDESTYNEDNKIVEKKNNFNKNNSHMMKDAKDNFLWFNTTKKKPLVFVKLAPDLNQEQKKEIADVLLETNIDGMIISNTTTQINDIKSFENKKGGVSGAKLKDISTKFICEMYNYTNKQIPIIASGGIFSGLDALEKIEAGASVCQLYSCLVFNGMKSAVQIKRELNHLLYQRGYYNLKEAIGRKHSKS
Chain of E3 ubiquitin-protein ligase XIAP (Homo sapiens) (P98170 whole entry, looked up, the tested form may be a part): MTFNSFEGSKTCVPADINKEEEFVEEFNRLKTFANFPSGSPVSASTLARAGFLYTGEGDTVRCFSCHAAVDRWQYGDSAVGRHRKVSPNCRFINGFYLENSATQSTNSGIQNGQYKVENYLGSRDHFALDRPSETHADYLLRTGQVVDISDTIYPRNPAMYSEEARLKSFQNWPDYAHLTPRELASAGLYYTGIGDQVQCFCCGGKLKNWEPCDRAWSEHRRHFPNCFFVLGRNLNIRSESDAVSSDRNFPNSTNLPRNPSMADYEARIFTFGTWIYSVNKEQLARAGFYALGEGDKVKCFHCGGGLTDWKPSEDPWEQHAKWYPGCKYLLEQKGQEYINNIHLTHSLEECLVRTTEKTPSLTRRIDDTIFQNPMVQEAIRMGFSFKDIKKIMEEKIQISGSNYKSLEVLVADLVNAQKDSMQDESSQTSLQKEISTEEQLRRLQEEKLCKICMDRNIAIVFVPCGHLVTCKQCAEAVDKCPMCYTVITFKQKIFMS
Chain of Homeobox protein Hox-A13 (Mus musculus) (Q62424 whole entry, looked up): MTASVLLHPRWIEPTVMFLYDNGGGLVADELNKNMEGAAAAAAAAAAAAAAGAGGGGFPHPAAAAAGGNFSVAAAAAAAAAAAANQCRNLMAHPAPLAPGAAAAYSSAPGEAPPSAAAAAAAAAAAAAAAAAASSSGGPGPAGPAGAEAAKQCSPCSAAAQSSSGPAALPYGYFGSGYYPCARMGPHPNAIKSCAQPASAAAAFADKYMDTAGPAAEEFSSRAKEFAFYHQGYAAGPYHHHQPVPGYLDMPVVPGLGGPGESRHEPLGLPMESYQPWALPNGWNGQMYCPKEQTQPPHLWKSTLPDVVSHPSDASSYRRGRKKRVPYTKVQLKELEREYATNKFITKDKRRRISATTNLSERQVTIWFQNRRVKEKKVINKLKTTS

| Compound | z-score [1] | z-score [2] | z-score [3] | composite z-score [4] | z-score [5] | z-score [6] | z-score [7] | z-score [8] | z-score [9] | composite z-score [10] | composite z-score [11] | composite z-score (XIP peptide (Xip251-270)) | z-score [12] | z-score [13] | z-score [14] | z-score [15] |
| --- | --- | --- | --- | --- | --- | --- | --- | --- | --- | --- | --- | --- | --- | --- | --- | --- |
| C=CCC(OC(C)=O)[C@@H]1[C@@H](N(Cc2cc3ccccc3o2)C(=O)c2ccc(-c3ccccc3)cc2)c2cc(OCCCO)ccc2N1C(=O)c1ccc2ccccc2c1 (stereo partly drawn) | -0.98 | 1.9 (inactive) | 0.198 (inactive) | 0.396 (inactive) | 0.857 (inactive) | 0.454 (inactive) | -0.413 (inactive) | -0.787 (inactive) | -0.158 | -0.135 | -0.252 (inactive) | -0.273 | -1.41 | -0.926 (inactive) | 0.347 (inactive) | 0.433 (inactive) |
| COc1ccc(C(O)C2C=CC3C(=O)N(c4ccccc4)C(=O)C3N2Nc2ccc([N+](=O)[O-])cc2)cc1 (stereo not drawn) | -0.724 | 0.402 (inactive) | -0.754 (inactive) | -0.0727 (inactive) | 0.837 (inactive) | 0.613 (inactive) | -1.2 (inactive) | -0.996 (inactive) | -0.502 | 0.21 | 0.584 (inactive) | 0.797 | -0.906 | -3.98 (inactive) | 0.895 (inactive) | -0.355 (inactive) |
| O=C1O[C@@H](c2ccccc2)[C@@H](c2ccccc2)N2[C@@H](c3ccc(OCCO)cc3)[C@]3(C(=O)Nc4ccccc43)[C@@H](C(=O)O)[C@H]12 | -0.273 | -0.624 (inactive) | 0.432 (inactive) | -1.09 (inactive) | 0.449 (inactive) | -0.66 (inactive) | 0.468 (inactive) | -0.513 (inactive) | 0.441 | -0.0339 | 0.442 (inactive) | -0.105 | -1.29 | -6.16 (inactive) | -0.33 (inactive) | -0.413 (inactive) |
| COCCOC(=O)N1C(=O)[C@@]2(c3cc(C#CC4=CCCCC4)ccc31)[C@H](c1ccc(O)cc1)N1[C@H](c3ccccc3)[C@H](c3ccccc3)OC(=O)[C@H]1[C@@H]2C(=O)N1CCN(c2ncccn2)CC1 | 0.295 | 0.343 (inactive) | 0.182 (inactive) | 0.524 (inactive) | 0.29 (inactive) | 0.516 (inactive) | 0.777 (inactive) | 0.731 (inactive) | -0.169 | -0.0761 | -0.0719 (inactive) | 0.306 | 0.145 | -0.674 (inactive) | -0.231 (inactive) | -0.758 (inactive) |
| O=C1O[C@H](c2ccccc2)[C@H](c2ccccc2)N2[C@H]1[C@@H](C(=O)O)[C@]1(C(=O)Nc3ccc(C#CC4=CCCCC4)cc31)[C@H]2c1ccc(O)cc1 | -0.176 | -1.73 (inactive) | 0.248 (inactive) | -4.56 (inactive) | 1.42 (inactive) | 0.168 (inactive) | -0.448 (inactive) | -0.174 (inactive) | -0.0705 | 0.0938 | 0.406 (inactive) | 0.617 | -0.628 | -5.74 (inactive) | -0.0146 (inactive) | -0.19 (inactive) |
| NC(=O)NCC#Cc1ccc2c(c1)[C@]1(C(=O)N2)[C@H](C(=O)O)[C@H]2C(=O)O[C@H](c3ccccc3)[C@H](c3ccccc3)N2[C@@H]1c1ccc(OCCO)cc1 | 0.626 | 0.0086 (inactive) | 0.557 (inactive) | -0.932 (inactive) | 0.545 (inactive) | -0.285 (inactive) | -0.0444 (inactive) | -0.721 (inactive) | 0.547 | 0.361 | -0.316 (inactive) | 0.419 | -0.46 | -6.34 (inactive) | 0.242 (inactive) | 0.615 (inactive) |
| C[C@@H]1ON(c2ccc(C(=O)OC(C)(C)C)cc2)[C@H](c2ccc(O)cc2)[C@H]1C(=O)N1C(=O)OC[C@H]1Cc1ccccc1 | -1.61 | 0.479 (inactive) | -1.04 (inactive) | 0.771 (inactive) | 0.212 (inactive) | 0.351 (inactive) | -0.682 (inactive) | -0.118 (inactive) | -0.687 | -0.13 | 0.047 (inactive) | 0.599 | -0.393 | -3.64 (inactive) | -0.0209 (inactive) | -0.154 (inactive) |
| CO[C@H]1O[C@H](CO)[C@@H](OC(=O)Nc2ccc3c(c2)OCO3)[C@H](OC(=O)c2cc3ccccc3[nH]2)[C@H]1OC(=O)c1cc2ccccc2[nH]1 | -2.92 | -0.237 (inactive) | -3.48 (inactive) | -1.53 (inactive) | 0.69 (inactive) | -0.81 (inactive) | 0.387 (inactive) | 1.42 (inactive) | -3.84 | 0.151 | 0.472 (inactive) | 0.374 | -0.603 | -4.88 (inactive) | -0.308 (inactive) | -0.227 (inactive) |

From PubChem BioAssay
